Values joined by “and” are separate entries in the source; they are usually repeats but may differ in a detail not shown here. Equal values may be shown once. Records with an inconclusive call do not appear. Entries that show only a call come without a potency. Unmarked numbers belong to inactive results. Active and inactive are the calls of the source. How the calls were made is not given here.
Experiment: qHTS assay to identify small molecule antagonists of the estrogen related receptor signaling pathway with the pleiotropic PPARgamma coactivator (PGC) from Tox21 10K library (AID 1224841); further: actives are mostly falling curves and most rising ones were filed inactive; nearly all actives have a fitted effect of over 50% in size
Conditions: PGC/ERR reporter cell line, ONE-Glo luciferase, 18 h; series mostly up to 92.4 µM
Excerpt: U.S. Tox21 Program National Center for Advancing Translational Sciences [NCATS] NIH Chemical Genomics Center [NCGC] U.S. Environmental Protection Agency [EPA] National Institutes of Environmental Health Sciences [NIEHS] National Toxicology Program [NTP] U.S. Food and Drug Administration [FDA] Tox21 Assay Overview: Estrogen related receptors (ERRs), the first orphan nuclear receptors discovered, play an important role in the control of cellular energy metabolism. ERRs are required for high-energy production in response to the environmental challenges. The pleiotropic PPARgamma coactivator (PGC) is a major partner of ERR and a key regulator in energy homeostasis. Together they have been implicated in the etiology of metabolic disorders such as Type 2 diabetes and metabolic syndrome. ERR-alpha was also identified as an adverse marker for breast cancer progression; ERR-alpha-positive tumors have a poor prognosis. To screen and to identify environmental compounds that perturb the ERR and PGC/ERR signaling pathways could provide valuable information for potential therapeutic or preventive measures in the treatment of metabolic disease. For identifying PGC/ERR antagonists, PGC/ERR cell line (provided by NTP) has been used to screen Tox21 10K library.
Tox21 Assay Protocol Summary: The PGC/ERR cells were dispensed at 2,000 cells/5 ul/well in 1536-well white plates using a Multidrop dispenser. After the assay plates were incubated at a 37 C/5% CO2 incubator for 6 hours, 23 nL of compounds dissolved in DMSO, positive and negative controls or DMSO only was transferred to the assay plate by a pin tool. The plates were incubated at 37 C for 18 hours. 4 ul/well of One-Glo reagent was added into the assay plates using a Flying Reagent Dispenser. After 30-minute incubation at room temperature, the luminescence intensity in the plates was measured using a ViewLux plate reader.
Potency means the concentration at half of the fitted maximal effect.

Row | SMILES | Potency | activity, negative = inhibition
1 | CC(C)NCC(O)c1ccccc1Cl (stereo not given) | inactive | –
2 | Cc1c([N+](=O)[O-])cc2c(c1[N+](=O)[O-])C(C)(C)CC2(C)C | 30.6 µM (active) | –
3 | CN1CCc2cc(Cl)c(O)cc2[C@H]2c3ccccc3CC[C@@H]21 | inactive | –
4 | N#Cc1c[nH]cc1-c1cccc2c1OC(F)(F)O2 | 19.3 µM (active) | –
5 | CCOP(=O)(OCC)Oc1cc(C)nc(C(C)C)n1 | inactive | –
6 | CC(C)(C)c1ccc(OP(=O)(Oc2ccccc2)Oc2ccccc2)cc1 | 7.74 µM (active) | –
7 | CCCCON=O | 49.8 µM (active) | –
8 | CCC[CH2][Sn]([CH2]CCC)([O]C(C)=O)[O]C(C)=O | 0.0347 µM (active) | –
9 | CCNS(=O)(=O)C(F)(F)C(F)(F)C(F)(F)C(F)(F)C(F)(F)C(F)(F)C(F)(F)C(F)(F)F | inactive | –
10 | N#CC(C#N)=NNc1cccc(Cl)c1 | 0.969 µM (active) | –
11 | CC[C@]1(O)CC[C@H]2[C@@H]3CCC4=CCCC[C@@H]4[C@H]3CC[C@@]21C | inactive | –
12 | Nc1ccc(N=Nc2ccccc2)cc1 | inactive | –
13 | CCC(OC(C)=O)C(CC(C)NC)(c1ccccc1)c1ccccc1 (stereo not given) | inactive | –
14 | CCOP(=S)(OCC)SC(CCl)N1C(=O)c2ccccc2C1=O (stereo not given) | inactive | –
15 | Oc1ccc2[nH]cc(CCCCN3CC=C(c4ccccc4)CC3)c2c1 | 5.96 µM (active) | –
16 | Nc1ccc(Cl)cc1C(=O)c1ccccc1F | inactive | –
17 | C=CC(=O)[O][Sn]([CH2]CCC)([CH2]CCC)[CH2]CCC | 13.7 µM (active) | –
18 | Cc1ccccc1OP(=O)(Oc1ccccc1C)Oc1ccccc1C | inactive | –
19 | Cc1cc(C2CC2)nc(Nc2ccccc2)n1 | inactive | –
20 | O=C1C2(Cl)C3(Cl)C4(Cl)C(Cl)(Cl)C5(Cl)C3(Cl)C1(Cl)C5(Cl)C24Cl (stereo not given) | 53.6 µM (active) | –

Row | SMILES | Potency | activity, negative = inhibition
21 | c1ccc2c(c1)cc1ccc3cccc4ccc2c1c34 | inactive | –
22 | N#Cc1c2ccccc2cc2ccccc12 | inactive | –
23 | CCC1COC(Cn2cncn2)(c2ccc(Cl)cc2Cl)O1 (stereo not given) | 61.1 µM (active) | –
24 | CC(C)=CC1C(C(=O)OC(C#N)c2cccc(Oc3ccccc3)c2)C1(C)C (stereo not given) | inactive | –
25 | Clc1ccc(C2(Cn3cncn3)OCCO2)c(Cl)c1 | inactive | –
26 | CCC(C)Nc1c([N+](=O)[O-])cc(C(C)(C)C)cc1[N+](=O)[O-] (stereo not given) | inactive | –
27 | CCC[CH2][Sn]([CH2]CCC)([CH2]CCC)[O][Sn]([CH2]CCC)([CH2]CCC)[CH2]CCC | – | 332% [at 8.39 µM]
28 | COP(=O)(OC)O/C(=C\Cl)c1cc(Cl)c(Cl)cc1Cl | 5.45 µM (active) | –
29 | CCCCN(CCCC)C(=S)S | inactive | –
30 | C[C@]12C/C(=C/O)C(=O)C[C@@H]1CC[C@@H]1[C@@H]2CC[C@@]2(C)[C@H]1CC[C@]2(C)O | 43.7 µM (active) and 26.6 µM (active) | –
31 | COC(=O)C(C)N(C(=O)c1ccco1)c1c(C)cccc1C (stereo not given) | inactive | –
32 | CNC(=O)Oc1cc(C)cc(C(C)C)c1 | inactive | –
33 | Brc1ccc(Oc2ccc(Br)cc2Br)c(Br)c1 | inactive | –
34 | CCN1CCC2(CC1)COc1cc3c(cc12)N(C(=O)c1ccc(-c2ccc(-c4nnc(C)o4)cc2C)cc1)CC3 | 7.96 µM (active) | –
35 | CC(Cc1ccc2c(c1)OCO2)NO (stereo not given) | inactive | –
36 | C[C@H]1[C@H](c2ccc(Cl)cc2)SC(=O)N1C(=O)NC1CCCCC1 | 61.1 µM (active) | –
37 | COP(=S)(OC)Oc1nc(Cl)c(Cl)cc1Cl | inactive | –
38 | COC(=O)N(OC)c1ccccc1COc1ccn(-c2ccc(Cl)cc2)n1 | 0.486 µM (active) | –
39 | COc1cnc(OC)n2nc(NS(=O)(=O)c3c(OCC(F)F)cccc3C(F)(F)F)nc12 | inactive | –
40 | C=CCOC(=O)c1ccccc1N | inactive | –

— PubChem BioAssay (Tox21)
